Assay outcomes deposited in PubChem by several laboratories.
GalR3 antag: GalR3 antagonists in HEK293 cells, primary screen, cell-based, fluorescence readout; HEK293 GalR3-CNG cAMP membrane potential fluorescence; galR3 body fused to GalR1 C-terminus; AID 651719, 2012; Galanin receptor type 3 (Homo sapiens), O60755; actives 0.44% (n = 360,000); inhibition, % at 3 µM;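 active = inhibition above the screen-wide average plus 3 SD, cut at about 13% in these data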;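 note: forskolin and galanin both at EC90 stimulate the cells; cAMP rise reported by CNG channel membrane potential dye signal; 0% = forskolin plus galanin with DMSO and 100% = forskolin alone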
Target sequence (O60755 1-299 limits assumed): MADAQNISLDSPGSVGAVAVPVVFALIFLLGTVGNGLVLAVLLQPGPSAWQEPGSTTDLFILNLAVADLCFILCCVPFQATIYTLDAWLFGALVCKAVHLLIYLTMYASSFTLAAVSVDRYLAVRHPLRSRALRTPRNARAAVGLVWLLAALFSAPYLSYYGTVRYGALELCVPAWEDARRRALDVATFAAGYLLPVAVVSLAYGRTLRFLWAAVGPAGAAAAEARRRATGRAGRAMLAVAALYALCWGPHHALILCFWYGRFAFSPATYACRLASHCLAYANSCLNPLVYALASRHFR
Gli-Sufu block: Gli-Sufu pathway antagonists, primary screen, luciferase luminescence, Sufu-KO-LIGHT cells, uHTS; Sufu-KO-LIGHT fibroblasts, Gli luciferase reporter luminescence; inhibition, % at 5 µM; actives 0.74% (n = 340,000); AID 588413, 2011;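 active = inhibition above about 55%, limit read from the data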;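 note: 0% = DMSO-treated cells and 100% = wells with medium but no cells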
NR2F2 inh: NR2F2 transcriptional activity inhibitors, primary screen, cell-based, luciferase reporter, HEK293T, luminescence | HEK293T NGFI-A luciferase reporter | inhibition, % at 8.6 µM | actives 0.7% (n = 370,000) | AID 686940, 2013;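 active = inhibition above a per-plate cutoff, mean inhibition of test wells between control levels plus 3 SD, cut at about 38% in these data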;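 note: cells cotransfected with COUP-TFII expression vector driving the NGFI-A reporter; 0% = median of COUP-TF2 test wells and 100% = reporter-only cells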
Target sequence (P24468 whole entry, looked up): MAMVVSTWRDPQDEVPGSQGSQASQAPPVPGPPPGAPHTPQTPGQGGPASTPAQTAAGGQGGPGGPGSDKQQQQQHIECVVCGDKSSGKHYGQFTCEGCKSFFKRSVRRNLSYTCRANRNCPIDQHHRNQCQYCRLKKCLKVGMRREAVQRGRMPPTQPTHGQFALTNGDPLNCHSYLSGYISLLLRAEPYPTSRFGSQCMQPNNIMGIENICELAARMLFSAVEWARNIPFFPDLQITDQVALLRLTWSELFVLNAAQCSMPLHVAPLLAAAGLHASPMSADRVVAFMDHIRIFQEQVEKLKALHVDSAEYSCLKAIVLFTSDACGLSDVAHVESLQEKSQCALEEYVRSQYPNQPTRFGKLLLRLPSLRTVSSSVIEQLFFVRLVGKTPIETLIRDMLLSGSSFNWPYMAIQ
Jurkat NFkB inh: inhibitors of induced NF-kB luciferase reporter, primary screen, TCR NF-kB activation inhibitor project, cell-based, luminescence, uHTS | Jurkat, PMA/ionomycin-induced NF-kB luciferase reporter | inhibition, % at 4 µM | actives 0.53% (n = 330,000) | AID 435003, 2010; in the data active = inhibition above about 50%
697 NFkB inh: inhibitors of PMA/ionomycin-induced NF-kB reporter, 697 cells, primary screen, B-cell NF-kB inhibitor project, cell-based, luminescence, uHTS. inhibition, % at 4 µM. actives 0.33% (n = 330,000). 697 B-cell NF-kB luciferase reporter, 16 h; in the data active = inhibition above about 35%
GalR3 antag conf: GalR3 antagonist hit confirmation, cell-based, fluorescence, triplicate; shares compounds with GalR3 antag; HEK293 GalR3 CNG cAMP biosensor, membrane potential fluorescence; galR3 fused to GalR1 carboxy tail; challenged with forskolin and galanin at EC90; inhibition, % at 3 µM; actives 59% (n = 1,600); AID 652245, 2013;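 active = inhibition above the primary screen's cutoff, the mean inhibition of all screened compounds plus 3 SD, cut at about 13% in these data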;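 note: 0% = forskolin plus galanin and 100% = forskolin alone with DMSO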
CNG parental: nonspecific cAMP agonists in parental HEK-CNG cells, counter-screen for GalR3 antagonist project, cell-based, fluorescence, high throughput. shares compounds with GalR3 antag. activation, % at 3 µM. HEK293-CNG parental cells, cAMP membrane potential fluorescence; normalised: DMSO wells 0%, forskolin wells 100%. actives 10% (n = 1,600); in the data active = activation above about 1.3%
VP16 Luc counter: Gal4-VP16 luciferase reporter inhibitors, counter-screen for COUP-TFII antagonist project, cell-based, luminescence, HEK293 | shares compounds with NR2F2 inh | inhibition, % at 8.5 µM | actives 25% (n = 2,500); in the data active = inhibition above about 13%
NR2F2 inh conf: NR2F2 transcriptional activity inhibitors, confirmation, cell-based, luciferase reporter, HEK293, triplicate; actives 45% (n = 2,500); HEK293 NGFI-A luciferase reporter, luminescence; AID 687008, 2013; shares compounds with NR2F2 inh; inhibition, % at 8.5 µM;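 active = mean inhibition over three repeats above a set limit taken from the earlier primary screen, cut at about 38% in these data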;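 note: 100% = cells given the luciferase reporter alone without the COUP-TF2 vector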
* marks the source's active call; other numbers are inactive results; x = no result shown. Sampled rows, rich in hits. Any-hit rate of the full collection: about 2%.

SMILES | GalR3 antag | Gli-Sufu block | NR2F2 inh | Jurkat NFkB inh | 697 NFkB inh | GalR3 antag conf | CNG parental | VP16 Luc counter | NR2F2 inh conf
COC(=O)C1CCCCN1C(=O)c1cc(COc2cccc3cnccc23)on1 (stereo not given) | 106.2* | x | 61.4* | 41.2 | -23.9 | 107.0* | -0.2 | 0.4 | 59.5*
O=C(Oc1ccc(N2C(=O)CCC2=O)cc1)c1ccccc1Cl | -11.2 | 3.3 | 6.4 | 4.0 | -32.6 | x | x | x | x
CN(C)S(=O)(=O)N1CCC(Oc2ccc(C(=O)NC3Cc4ccccc4C3)cc2)CC1 | 30.2* | 8.1 | 23.3 | 34.3 | -26.2 | 99.3* | -0.3 | x | x
CCN(CC)c1ccc(C(=C2C=CC(=[N+](CC)CC)C=C2)c2ccccc2)cc1 | 33.5* | 92.3* | 105.2* | x | x | 64.1* | 1.4* | 98.2* | 112.7*
COc1ccc(Nc2sc(C(=O)c3ccc(Cl)cc3)c(N)c2C(=O)Nc2ccccc2OC)cc1 | -3.5 | 25.8 | 2.0 | -4.9 | -6.0 | x | x | x | x
COc1ccccc1C(=O)Nc1ccc(C2=NNC(=O)CC2C)cc1 (stereo not given) | 73.2* | -5.0 | -17.3 | -10.1 | -30.0 | 73.3* | 0.3 | x | x
COc1ccc(N2C(=O)c3ccccc3NC2c2ccc(OC)c(Cn3cc([N+](=O)[O-])cn3)c2)cc1 (stereo not given) | 59.5* | -56.9 | -19.7 | -50.4 | -36.9 | 24.0* | -0.2 | x | x
CC(C)C(NC(=O)Cc1ccccc1)C(=O)N1CCN(c2cccc(Cl)c2)CC1 (stereo not given) | 43.6* | 10.3 | 64.9* | 14.4 | -16.4 | 0.3 | -0.3 | 0.8 | 13.0
COCCCN1C(=O)[C@H](CC(=O)N2CCSCC2)[C@]2(C(=O)OC)CCCCC=C12 | x | x | 12.7 | x | x | x | x | x | x
Fc1ccc(CN2CCN(c3ncc(Cc4ccccc4)cn3)CC2)c(Cl)c1 | 81.9* | x | 50.8* | x | x | 109.2* | -0.2 | 6.3 | 46.6*
O=S(=O)(c1ccc(Cl)cc1)N1CCN(S(=O)(=O)N2CCCCCC2)CC1 | 16.1* | -14.9 | -19.8 | 1.8 | 2.6 | 3.3 | -0.2 | x | x
Cc1c(CCC(=O)O)c(=O)oc2cc3occ(-c4ccc(F)cc4)c3cc12 | -3.1 | 2.6 | -6.9 | -2.4 | -13.4 | x | x | x | x
COC(=O)c1cc2oc3ccccc3c2n1CC(=O)Nc1ccccc1OC | -0.6 | 5.2 | -8.9 | -9.6 | 18.4 | x | x | x | x
N#CC(C#N)=C(Nc1ccc(F)cc1)SCc1cccc(F)c1 | 91.1* | 31.6 | 36.5 | 6.3 | 14.1 | 35.3* | -0.2 | x | x
CCN(CC)c1ccc(/C=C(/C#N)C(=O)NC(C)C)o1 | 12.9* | -8.2 | 8.3 | -21.3 | 12.3 | -2.4 | -0.1 | x | x
COc1ccc2c(c1OC)CN1CCc3cc4c(cc3[C@@H]1[C@@H]2O)OCO4 | x | 10.3 | x | 4.0 | -10.6 | x | x | x | x
CC1CC(C)CN(c2ncnc3c2cnn3Cc2ccc(Cl)cc2)C1 (stereo not given) | -0.6 | 1.3 | -2.8 | -3.4 | -35.7 | x | x | x | x
Oc1ccc(-c2n[nH]c(C(F)(F)F)c2-c2ccccc2)c(O)c1 | 47.5* | 70.1* | 65.0* | 46.2 | -28.6 | 89.4* | -1.8 | -0.1 | 48.4*
CC(=O)c1ccc(N2CCN(S(=O)(=O)c3ccc4c(c3)CC(C)N4C(C)=O)CC2)cc1 (stereo not given) | 98.5* | 57.2* | 58.9* | 38.0 | -3.6 | 105.6* | -0.3 | -2.1 | 44.3*
NS(=O)(=O)OCCCCCc1ccccc1 | -4.0 | -14.0 | -1.9 | -20.3 | -11.2 | x | x | x | x
COc1ccc(Cn2cc(CN3[C@@H](C)COc4cc(Br)ccc4S3(=O)=O)nn2)cc1 | x | x | -14.0 | x | x | x | x | x | x
CCN(CC)c1ccc(C(=C2C=CC(=[N+](CC)CC)C=C2)c2ccc(N(CC)CC)cc2)cc1 | 32.5* | 87.2* | 83.4* | x | x | 35.6* | -3.6 | 57.0* | 79.6*
COC(=O)C1CN(CC(C)C)CCS(=O)(=O)N1Cc1ccc(C(F)(F)F)cc1 (stereo not given) | x | x | 14.9 | x | x | x | x | x | x
CN(C)c1ccc(CC(=O)N2CCCC(c3cc(C(=O)Nc4ccc(C(C)(C)C)cc4)no3)C2)cc1 (stereo not given) | 49.0* | x | 63.5* | x | x | 109.3* | -1.1 | 13.7* | 61.1*
Nc1nc2ccccc2cc1C(=O)NCc1ccc(-c2ccccc2)cc1 | 86.7* | x | 64.6* | x | x | 97.1* | 0.2 | 6.9 | 67.9*
SMILES | GalR3 antag | Gli-Sufu block | NR2F2 inh | Jurkat NFkB inh | 697 NFkB inh | GalR3 antag conf | CNG parental | VP16 Luc counter | NR2F2 inh conf
CCOC(=O)c1cc2c(=O)n3ccccc3nc2n(C(C)C)c1=NC(=O)c1c(-c2c(F)cccc2Cl)noc1C | 2.5 | 22.5 | 6.8 | 3.0 | 20.1 | x | x | x | x
CC(C)NC(=O)N[C@@H]1C[C@@H]2O[C@H](CO)CC[C@@H]2O[C@@H]1CCc1ccc(-c2ccccc2F)cc1 | x | x | 6.5 | x | x | x | x | x | x
O=C(CN1C(=O)S/C(=C/C=C/c2ccccc2)C1=O)Nc1ccc(C(=O)O)cc1 | 2.0 | -2.8 | -15.5 | -27.9 | 4.6 | x | x | x | x
Cc1cccc(-c2nnc(N)s2)c1 | 12.8* | 2.2 | -13.0 | -4.4 | -16.3 | 1.9 | 0.1 | x | x
CCCCCN1CCCCC(NC(=O)c2ccc(F)cc2)C1=O (stereo not given) | x | x | -9.4 | x | x | x | x | x | x
c1ccc(-n2ncc3c(NCCCN4CCOCC4)ncnc32)cc1 | -4.9 | -55.7 | -40.0 | -88.5 | -46.9 | x | x | x | x
C[C@H]1[C@@H](OC(=O)Nc2ccc(Cl)cc2)CC[C@@]23CCCN2C(=O)CCC[C@@H]13 | x | x | -6.5 | x | x | x | x | x | x
CSc1ccccc1OCc1cc(C(=O)N2CCC(c3ccncc3)CC2)no1 | 75.2* | x | 58.0* | 16.9 | -32.6 | 94.0* | -0.2 | -3.2 | 51.4*
Cc1sc2ncnc(NCC(O)c3ccccc3)c2c1C (stereo not given) | 38.3* | 22.2 | 43.5* | 16.5 | -54.0 | 25.2* | 0.9 | -75.9 | 13.1
O=C(NN=C1CCCC1)c1[nH]c2ccc(Br)cc2c1-c1ccccc1 | 2.8 | -6.9 | 2.6 | 2.0 | 31.4 | x | x | x | x
CCN(CC)CCN1C(=O)/C(=C\c2ccc(Cl)c([N+](=O)[O-])c2)SC1=Nc1ccc(OC)cc1 | -10.8 | 2.9 | -15.7 | -72.2 | -69.8 | x | x | x | x
